Bioassay records from PubChem BioAssay.
Rows were chosen to be rich in hits. Some 12% of all compounds tested hit in one or more screens of this group.
Pf growth 48h – Primary qHTS for delayed death inhibitors of the malarial parasite plastid, 48 hour incubation; P. falciparum luciferase growth in erythrocytes, 48 h; Potency, µM (series often up to 28.7 µM), without a hit: at the highest dose activity change, negative = inhibition, usual class: inhibitors; 310,000 compounds, 5.9% hits; AID 504832, 2011; note: % is set by controls: 0 for no effect and ±100 for the full control effect
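Luminescence readout; reporter = integrated firefly luciferase in P. falciparum. RBC culture at 2% hematocrit, 0.1% parasitemia final, 37 C/5% CO2; decreased signal taken as growth inhibition.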
Sm TGR inh – qHTS Assay for the Inhibitors of Schistosoma Mansoni Peroxiredoxins. Potency, µM (highest dose often 114 µM), for inactives: at the highest dose activity change, negative = inhibition, actives largely listed as inhibitors. 360,000 compounds, 3% hits. Schistosoma mansoni thioredoxin glutathione reductase (TGR), Q962Y6. purified TGR, DTNB reduction, TNB absorbance 405 nm; note: % is set by controls: 0 for no effect and ±100 for the full control effect; nearly all actives have a fitted effect of over 60% in size
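TGR 20 nM + NADPH 100 uM (dispensed conc.), cpd preinc 15 min RT; start with NADPH (500 uM addition) then DTNB (15 mM addition). Kinetic TNB absorbance, 405 nm filter. Four-parameter Hill fit across titration.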
AmpC no deterg – qHTS Inhibitors of AmpC Beta-Lactamase (assay without detergent); AmpC nitrocefin hydrolysis, absorbance 480 nm, 0.0001% Triton; Potency, µM (series often up to 57.1 µM), inactives show at the top dose activity change, negative = inhibition, hits mostly inhibitors; 330,000 compounds, 0.52% hits; AID 485341, 2010;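 note: plate controls were no compound for no effect and no enzyme for full effect; nearly all actives have a fitted effect of over 20% in size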
Target sequence (P00811 whole entry, looked up): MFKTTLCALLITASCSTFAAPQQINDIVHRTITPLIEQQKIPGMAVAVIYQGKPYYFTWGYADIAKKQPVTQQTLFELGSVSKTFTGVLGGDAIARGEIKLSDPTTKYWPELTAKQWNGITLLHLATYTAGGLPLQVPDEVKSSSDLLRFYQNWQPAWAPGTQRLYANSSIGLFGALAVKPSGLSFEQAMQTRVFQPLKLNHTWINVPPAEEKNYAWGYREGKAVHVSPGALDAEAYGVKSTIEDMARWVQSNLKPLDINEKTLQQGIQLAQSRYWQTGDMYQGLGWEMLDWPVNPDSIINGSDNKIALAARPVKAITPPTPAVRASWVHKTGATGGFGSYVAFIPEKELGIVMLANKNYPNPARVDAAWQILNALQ
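AmpC (5.3 nM in the dispensed reagent) in 20 mM phosphate pH 7.0 with 0.01% (detergent screen) or 0.0001% Triton X-100 was preincubated with compounds for 15 min at room temperature. Nitrocefin was then added from an 800 uM solution, and hydrolysis was followed at 480 nm.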
Pf growth 96h – Primary qHTS for delayed death inhibitors of the malarial parasite plastid, 96 hour incubation. Potency, µM (top dose mostly 28.7 µM), inactives show top-dose activity change, negative = inhibition, actives largely listed as inhibitors. AID 504834, 2011. P. falciparum luciferase reporter growth, 96 h. 320,000 compounds, 6.9% hits; note: % is set by controls: 0 for no effect and ±100 for the full control effect
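Two parasite generations (96 h, 37 C, 5% CO2) of compound exposure in infected erythrocytes (0.05% parasitemia, 2% hematocrit). Luciferase-reporter P. falciparum; decreased luminescence indicates inhibited growth, aimed at apicoplast-acting delayed death.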
AmpC detergent – qHTS Inhibitors of AmpC Beta-Lactamase (assay with detergent); P00811; AmpC hydrolysis of nitrocefin, absorbance 480 nm, 0.01% Triton; Potency, µM (highest dose often 114 µM), without a hit: at the highest dose activity change, negative = inhibition, actives largely listed as inhibitors; 370,000 compounds, 0.041% hits; AID 485294, 2010;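 note: 0% = no-compound wells and -100% = no-enzyme wells; nearly all actives have a fitted effect of over 25% in size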
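20 mM phosphate pH 7.0 + 0.01% (detergent screen) or 0.0001% Triton X-100; 5.3 nM AmpC reagent; cpd preinc 15 min RT; nitrocefin (800 uM stock) to start; A480 q20 s × 4 min; Activity was normalised to no-enzyme and no-compound control wells.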
SARS PLP yeast – qHTS of Yeast-based Assay for SARS-CoV PLP | S. cerevisiae expressing SARS-CoV PLpro, growth rescue | Potency, µM (doses to about 32.9 µM), inactives show at the highest dose activity, positive = growth rescue, usual class: activators | 330,000 compounds, 0.19% hits | AID 485353, 2010; calls by dose curve; note: 0% is about no effect; nearly all actives have a fitted effect of over 55% in size
Numbers without * were called inactive; ? = inconclusive; · = no result given; [ ] = remark or other dose. Unless noted, calls come from the whole dose curve; as a rule, active = well fitted curve in the direction sought with a large enough effect; inconclusive = small, poorly fitted or top-dose-only effect, or another doubt; inactive = no such curve, though single readings can be large; an effect the other way counts as inactive or inconclusive. Potency is the fitted concentration of half-maximal effect.

SMILES	Pf growth 48h	Sm TGR inh	AmpC no deterg	Pf growth 96h	AmpC detergent	SARS PLP yeast
CCC(=O)N1CCN(c2ccc(Cl)cc2NC(=O)c2ccc3c(c2)OCCO3)CC1	?	4.8%	·	22.6%	-14.0%	·
CC(=O)Nc1ccc(C(=O)N/N=C/c2cc(Br)cc(Br)c2O)cc1	-36.0%[5.75 µM]	-18.5%	-19.4%	2.94µM*	-10.5%	0.1%
CCN(CC(=O)Nc1cccc(S(=O)(=O)N(C)c2ccccc2)c1)Cc1ccccc1	?	-0.8%	-32.5%	10.4µM*	-10.7%	4.1%
Cc1ccc2c(C(=O)CN3CCCCC3)c(C)[nH]c2c1	-7.6%	20µM*	-1.8%	-10.6%	-14.1%	1.0%
CN(C)CCN(C(=O)c1cccc2ccccc12)c1nc2cc3c(cc2s1)OCO3	9.28µM*	3.1%	164.1%	?	-4.9%	5.0%
Cc1cc(N/N=C/c2cccc(Cl)c2)nc(-n2nc(C)cc2C)n1	1.17µM*	3.7%	104.1%	?	-3.4%	1.0%
CCOC(=O)C1CCCN(C(=O)COC(=O)c2ccc(C#N)cc2)C1 (centres undefined)	0.0%	1.2%	-6.0%	34.8%	3.4%	0.0%
COc1ccc(/C=N/Nc2nc(-c3cccc(S(=O)(=O)N4CCCC4)c3)cs2)cc1OC	9.28µM*	-0.7%	1.2%	11.7µM*	1.5%	18.9%
COc1cccc(-c2nc(CS(=O)(=O)CC(=O)Nc3cc(OC)ccc3OC)c(C)o2)c1	-20.6%	50.1µM*	60.1%	11.7%	-0.9%	?
Cc1ccsc1C(=O)N(c1nc2ccccc2s1)c1c(C)cccc1C	11.7µM*	-10.6%	-23.8%	8.28µM*	?	2.2%
COC(=O)C(C)Sc1nnc(Cc2cc(=O)[nH]c(=O)[nH]2)n1-c1cccc(OC)c1 (centres undefined)	·	6.7%	-14.4%	15.8%	?	5.0%
Cc1cc(Cl)ccc1C(=O)C1CCCN(C(=O)c2n[nH]c3c2CCCC3)C1 (centres undefined)	8.7%	2.6%	24.1%	?	-2.3%	-0.1%
CN1CCN(c2ccc(-c3nc(-c4ccccc4)no3)cc2[N+](=O)[O-])CC1	·	-9.4%	·	·	-4.5%	·
Cc1cccc(N2C(=O)N(Cc3cccc(C#N)c3)c3ccccc3S2(=O)=O)c1	·	0.1%	·	·	-3.3%	·
COc1ccc(C)cc1NC(=O)c1ccccc1NS(=O)(=O)c1cccc2cccnc12	-11.1%	-0.4%	-36.2%	-35.8%	?	-6.7%
Cc1cc2c(c(=O)o1)C(c1ccc([N+](=O)[O-])o1)C(C#N)=C(N)O2 (centres undefined)	1.8%	14.1µM*	-36.6%	9.2%	0.7%	-0.5%
CCOc1ccc(C(=O)CN2CCN(S(=O)(=O)c3ccc(Cl)cc3)CC2)cc1	-8.9%	31.6µM*	5.4%	66.7%	-4.5%	-12.5%
COc1cccc(C2CC(=O)N3CN(c4ccccc4F)CSC3=C2C#N)c1 (centres undefined)	·	35.5µM*	-41.7%	1.0%	?	-0.7%
CCOC(=O)C(C)Oc1ccc(OCc2ccccc2)cc1 (centres undefined)	139.5%	4.5%	0.7%	19.3%	-13.6%	-9.1%
CC(=O)N(C)C1=C(O)c2ccccc2C(=O)C1=O	4.0%	4.4%	-6.7%	?	-2.3%	-0.8%
Nc1nc(-c2ccc(F)cc2)cc(C(F)(F)F)n1	5.1%	10.8%	-11.2%	·	-9.5%	10.8%
O=C(Nc1ccc(C(=O)O)cc1)/C(=C\c1ccco1)NC(=O)c1ccccc1	-7.7%	·	-19.8%	9.28µM*	-4.0%	0.8%
CC1Sc2ccc(C(=O)NCc3ccccn3)cc2NC1=O (centres undefined)	-4.9%	-15.6%	-22.7%	?	-13.8%	1.4%
CSc1ccc(C(=S)N2CCN(C(c3ccccc3)c3ccccc3)CC2)cc1	·	8.5%	-12.7%	5.22µM*	-11.9%	9.1%
CCCn1c(=O)c(Cc2ccccc2)c(O)c2ccccc21	-6.4%	1.4%	-1.5%	40.4%	0.7%	19.2%
